The source of these data is PubChem BioAssay (NCI).

Experiment [1] can be described thus: NCI Yeast Anticancer Drug Screen. Data for the rad50 strain (AID 155).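 Further: 0% = growth of vehicle-only cultures of the same strain.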 Particulars: S. cerevisiae rad50 strain growth inhibition, stronger effect = higher value. An outline of the steps: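 DNA repair mutant yeast, compound exposure, growth read-out; inhibition is taken relative to vehicle.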
A short description of experiment [2]: NCI Yeast Anticancer Drug Screen. Data for the mec2-1 strain (AID 157). Conditions: S. cerevisiae mec2-1 strain, stronger effect = higher value. In short, it runs like this:
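mec2-1 yeast strain, carrying an alteration in DNA damage repair or cell cycle control, was exposed to compounds; growth inhibition was measured relative to vehicle-treated controls.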

The nature of experiment [3]: NCI Yeast Anticancer Drug Screen. Data for the sgs1 mgt1 strain (AID 161).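 Further: 0% = growth of cultures given vehicle only.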 Particulars: S. cerevisiae sgs1 mgt1 strain, stronger effect = higher value. An outline of the steps:
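Growth of a repair-deficient yeast mutant was monitored after compound treatment and expressed as inhibition relative to vehicle-treated cultures.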

Experiment [4] in a line: NCI Yeast Anticancer Drug Screen. Data for the cln2 rad14 strain (AID 165).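 Further: 0% = growth equal to vehicle treated cultures.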 Particulars: S. cerevisiae cln2 rad14 strain, stronger effect = higher value. In short, it runs like this: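 Yeast carrying cln2 and rad14 alterations (cell cycle control and DNA damage repair) were exposed to compounds. Growth inhibition was measured against vehicle-treated controls.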
Experiment [5] in a line: NCI Yeast Anticancer Drug Screen. Data for the bub3 strain (AID 167). Particulars: S. cerevisiae bub3 mutant strain, stronger effect = higher value. In short, it runs like this:
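In this screen, a yeast mutant lacking normal mitotic checkpoint function is challenged with compound. Relative growth versus vehicle gives the inhibition value.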

A short description of experiment [6]: NCI Yeast Anticancer Drug Screen. Data for the mlh1 rad18 strain (AID 175). Particulars: S. cerevisiae mlh1 rad18 strain growth inhibition, stronger effect = higher value. An outline of the steps: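 Growth inhibition of the yeast strain was measured after compound exposure and expressed relative to vehicle-treated controls. The strain carries defined defects in DNA damage repair.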

The mark [7] stands for this setting: at 5.0 µM (retest, dose inferred, filed as 0.5).
Where [8] appears, read: at 50.0 µM (retest, dose inferred, filed as 5.0).

Compounds without any hit were thinned out: in the full panel of roughly 79,000, 15% have a hit. A number with no mark means an inactive call. Active and inactive are the calls of the source. No stated cut-off is given here; in the data, active means growth inhibition above about 70%; inactive means the rest.

With `CC(=O)C1CCC2C3CC(F)C4(O)CC(O)CCC4(C)C3CCC12C` (configuration not stated), the growth inhibition in experiment [1] (setting [7]) was -120%; in experiment [1] (setting [8]), 98% (active); in experiment [1] (at 50.0 µM), 4.1%; in experiment [2] (setting [7]), -3%; in experiment [2] (setting [8]), 99% (active); in experiment [2] (at 50.0 µM), -1%. Also, the growth inhibition in experiment [3] (setting [7]) was -1%; in experiment [3] (setting [8]), 95% (active); in experiment [3] (at 50.0 µM), 62%; in experiment [4] (setting [7]), -6%; in experiment [4] (setting [8]) it was 58%; in experiment [4] (at 50.0 µM), -9.95%. In addition, the growth inhibition was -4% in experiment [5] (setting [7]); 33% in experiment [5] (setting [8]); 85.7% (active) in experiment [5] (at 50.0 µM); -20% in experiment [6] (setting [7]); 99% (active) in experiment [6] (setting [8]); 32.4% in experiment [6] (at 50.0 µM).
On to `CCN(CC)CCCC(C)Nc1cc(O)c2c(c1O)C(=O)c1ccccc1C2=O` (configuration not stated), for which the growth inhibition in experiment [1] (setting [7]) was 96% (active); in experiment [1] (setting [8]), 98% (active); in experiment [1] (at 50.0 µM), 98.8% (active); in experiment [2] (setting [7]), 95% (active); in experiment [2] (setting [8]) it was 99% (active); in experiment [2] (at 50.0 µM) it was 98.5% (active). The growth inhibition in experiment [3] (setting [7]) is 98% (active); in experiment [3] (setting [8]) it was 99% (active); in experiment [3] (at 50.0 µM), 98.8% (active); in experiment [4] (setting [7]) it was 53%; in experiment [4] (setting [8]), 98% (active); in experiment [4] (at 50.0 µM), 97.2% (active). Besides, the growth inhibition in experiment [5] (setting [7]) is 95% (active); in experiment [5] (setting [8]), 98% (active); in experiment [5] (at 50.0 µM) it was 97.8% (active); in experiment [6] (setting [7]), 94% (active); in experiment [6] (setting [8]), 98% (active); in experiment [6] (at 50.0 µM), 98.8% (active).
For `O=NN(CCCl)C(=O)Nc1cc(Cl)ccc1O`, the growth inhibition in experiment [1] (setting [7]) was -8%; in experiment [1] (setting [8]), 57%; in experiment [1] (at 50.0 µM), 86.2% (active); in experiment [2] (setting [7]), -8%; in experiment [2] (setting [8]) it was 30%; in experiment [2] (at 50.0 µM) it was 36.1%. Also, the growth inhibition is -5% in experiment [3] (setting [7]); 46% in experiment [3] (setting [8]); 72.5% (active) in experiment [3] (at 50.0 µM); -3% in experiment [4] (setting [7]); 13% in experiment [4] (setting [8]); 8.45% in experiment [4] (at 50.0 µM). For the same molecule, the growth inhibition in experiment [5] (setting [7]) was -21%; in experiment [5] (setting [8]), -16%; in experiment [5] (at 50.0 µM), 37.1%; in experiment [6] (setting [7]), 5%; in experiment [6] (setting [8]), 81% (active); in experiment [6] (at 50.0 µM), 90.1% (active).
As for `C1=C(c2ccccc2)[P+](c2ccccc2)(c2ccccc2)C=C(c2ccccc2)[P+]1(c1ccccc1)c1ccccc1`, the growth inhibition in experiment [1] (setting [7]) is 87% (active); in experiment [1] (setting [8]), 98% (active); in experiment [1] (at 50.0 µM), 99.3% (active); in experiment [2] (setting [7]), 89% (active); in experiment [2] (setting [8]), 99% (active); in experiment [2] (at 50.0 µM), 99.7% (active). The growth inhibition in experiment [3] (setting [7]) was 89% (active); in experiment [3] (setting [8]), 99% (active); in experiment [3] (at 50.0 µM), 99.2% (active); in experiment [5] (setting [7]), 83% (active); in experiment [5] (setting [8]) it was 99% (active); in experiment [5] (at 50.0 µM) it was 99.2% (active). The growth inhibition in experiment [6] (setting [7]) is 83% (active); in experiment [6] (setting [8]), 99% (active); in experiment [6] (at 50.0 µM), 99.2% (active).
Regarding `Nc1nc(=O)[nH]c([O-])c1N=O.Nc1nc(=O)[nH]c([O-])c1N=O.[Ag+].[Ag+]`, the growth inhibition in experiment [1] (setting [7]) is 37%; in experiment [1] (setting [8]) it was -25%; in experiment [1] (at 50.0 µM), 96.8% (active); in experiment [2] (setting [7]) it was 44%; in experiment [2] (setting [8]), -8%; in experiment [2] (at 50.0 µM), 98.7% (active). Also, the growth inhibition in experiment [3] (setting [7]) is 63%; in experiment [3] (setting [8]), -28%; in experiment [3] (at 50.0 µM), 92.9% (active); in experiment [4] (setting [7]) it was 28%; in experiment [4] (setting [8]) it was -17%; in experiment [4] (at 50.0 µM) it was 98.8% (active). Moreover, the growth inhibition in experiment [5] (setting [7]) was 76% (active); in experiment [5] (setting [8]), -28%; in experiment [5] (at 50.0 µM), 99.2% (active); in experiment [6] (setting [7]), 36%; in experiment [6] (setting [8]), -21%; in experiment [6] (at 50.0 µM), 96.9% (active).
